Bioassay records: PubChem, National Center for Advancing Translational Sciences (NCATS)
Compounds with a hit are over-represented: about 12% of the library has one in this group of screens.
SARS PLP yeast: blocks SARS-CoV papain-like protease in a yeast assay; S. cerevisiae expressing SARS-CoV PLpro, growth rescue; Potency, µM (doses to about 32.9 µM), for the others: at the top dose activity, positive = growth rescue, hits mostly activators; 330,000 compounds, 0.19% hits; AID 485353; calls by dose curve; note: 0% is about no effect; nearly all actives have a fitted effect of over 55% in size
NS1 function inh: influenza NS1 inhibition | Potency, µM (series often up to 46.1 µM), without a hit: top-dose activity, positive = more growth | 270,000 compounds, 0.4% hits | AID 2326; calls by dose curve; note: actives are rising curves; nearly all actives have a fitted effect of over 50% in size
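OD600 was taken as the measure of yeast growth restored by compound in an NS1-expressing S. cerevisiae strain. Cells had been washed out of glucose medium and diluted 1:100 into galactose -URA medium, pH 6.0.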
HCV inhibitor: inhibitors of hepatitis C virus infection; AID 651820; Huh7.5.1 HCVcc-Cre infection, luciferase reporter, 44 h; 340,000 compounds, 3.4% hits; Potency, µM (titrated, usually from 41.8 µM), for the others: top-dose activity change, negative = inhibition, most hits filed as inhibitors; note: % is set by controls: 0 for no effect and ±100 for the full control effect
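Infectious HCV cell culture screen: compound-treated cells (1,000/well, pre-plated 4 h) are infected with HCVcc-Cre at roughly 0.5 moi and grown 44 h. Infection is quantified by luciferase signal after 15 min substrate incubation at room temperature.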
Pf growth 48h: inhibits P. falciparum growth in the first generation, 48 h; P. falciparum luciferase growth in erythrocytes, 48 h; Potency, µM (series often up to 28.7 µM), without a hit: top-dose activity change, negative = inhibition, actives largely listed as inhibitors; 310,000 compounds, 5.9% hits; AID 504832; note: % is set by controls: 0 for no effect and ±100 for the full control effect
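Read-out is firefly luciferase luminescence from an integrated reporter in P. falciparum, so falling signal marks reduced parasite growth. Infected erythrocytes were at 2% hematocrit and 0.1% parasitemia (final) in Albumax-supplemented RPMI 1640.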
AMA1-RON2 inh: AMA1-RON2 (P. falciparum) interaction inhibition; 360,000 compounds, 0.2% hits; AID 720542; Potency, µM (top dose mostly 58.2 µM), inactives show at the highest dose activity change, negative = inhibition, most hits filed as inhibitors; AlphaScreen AMA1-biotinylated RON2 peptide binding;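 note: 0% = vehicle wells and -100% = peptide control; nearly all actives have a fitted effect of over 45% in size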
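AMA1 (3D7) with his tag at 25 nM final met compounds first, then biotinylated RON2 peptide at 25 nM; detection used donor plus acceptor beads, 10 µg/mL apiece, read by AlphaScreen after 30 min at room temperature.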
Pf growth 96h: P. falciparum growth inhibition at 96 hour, primary screen for plastid delayed-death inhibitors; P. falciparum luciferase reporter growth, 96 h; AID 504834; 320,000 compounds, 6.9% hits; Potency, µM (highest dose often 28.7 µM), inactives show at the top dose activity change, negative = inhibition, actives largely listed as inhibitors; note: % is set by controls: 0 for no effect and ±100 for the full control effect
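96 h incubation, 37 C, 5% CO2, of luciferase-reporter P. falciparum-infected RBCs (2% hematocrit, 0.05% parasitemia final) with test compounds; endpoint luminescence.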
The depositor's hits bear a star. Unless noted, calls come from the whole dose curve; as a rule, active = well fitted curve in the direction sought with a large enough effect; inconclusive = small, poorly fitted or top-dose-only effect, or another doubt; inactive = no such curve, though single readings can be large; an effect the other way counts as inactive or inconclusive. Potency is the fitted concentration of half-maximal effect.

What do the screens show for `Cc1cc(C)c(S(=O)(=O)N2CCCCC2CCNC(=O)C(=O)NCc2ccccn2)c(C)c1` (stereo not drawn)?
SARS PLP yeast: -2%; HCV inhibitor: -27%; Pf growth 48h: inconclusive; AMA1-RON2 inh: 62%; Pf growth 96h: inconclusive

Results for CCn1nnnc1SCC(=O)N1CCCCC1 ?
SARS PLP yeast: -6%; HCV inhibitor: 10%; Pf growth 48h: -10%; AMA1-RON2 inh: 2%; Pf growth 96h: 101%

How did O=C(c1ccc2ncsc2c1)N1CCN(c2ccccc2Cl)CC1 do in these assays?
SARS PLP yeast: 0%; HCV inhibitor: 7%; Pf growth 48h: 32%; AMA1-RON2 inh: 0%; Pf growth 96h: 28%

How did COc1cc(CNCc2ccco2)ccc1OCc1ccccc1 do in these assays?
SARS PLP yeast: -2%; NS1 function inh: -1%; HCV inhibitor: 11µM*; Pf growth 48h: 4%; AMA1-RON2 inh: -17%; Pf growth 96h: 108%

What do the screens show for `N=c1c(C(=O)NCC2CCCO2)cc2c(=O)n3ccccc3nc2n1C1CCCC1` (stereo not drawn)?
SARS PLP yeast: -2%; NS1 function inh: -12%; HCV inhibitor: -24%; Pf growth 48h: -12%; AMA1-RON2 inh: 6%; Pf growth 96h: -13%

What do the screens show for `NC1=N[C@H](c2ccc(Cl)cc2)N(c2ccc(S(N)(=O)=O)cc2)C(N)=N1`?
NS1 function inh: -5%

How did Cc1cc(C(=O)CSc2nnc(Nc3ccccc3F)s2)c(C)n1CC1CCCO1 (stereo not drawn) do in these assays?
SARS PLP yeast: 1%; NS1 function inh: 5%; HCV inhibitor: 6.3µM*; AMA1-RON2 inh: -25%; Pf growth 96h: 0%

What do the screens show for `O=C(/C(=C/c1ccc(Cl)cc1)c1nc2ccccc2[nH]1)c1ccccc1`?
SARS PLP yeast: -38%; NS1 function inh: -108%; HCV inhibitor: 10µM*; Pf growth 48h: 2.9µM*; AMA1-RON2 inh: 65%; Pf growth 96h: 2.3µM*

Results for CC(C)C(C)(C#N)NC(=O)CSc1nnc(-c2ccncc2)n1Cc1ccccc1 (stereo not drawn) ?
SARS PLP yeast: -2%; NS1 function inh: -6%; HCV inhibitor: 21%; Pf growth 48h: inconclusive; AMA1-RON2 inh: 69%; Pf growth 96h: 3.7µM*

How did CN1CCN(c2ccc(S(=O)(=O)N3CCCCC3)cc2NC(=O)c2ccc3ccccc3c2)CC1 do in these assays?
SARS PLP yeast: -1%; NS1 function inh: 7%; HCV inhibitor: inconclusive; Pf growth 48h: 9.3µM*; AMA1-RON2 inh: -26%; Pf growth 96h: 9.3µM*

How did CC1=CN(S(=O)(=O)c2ccc(C)cc2)C[C@@H]2c3ccccc3N(S(=O)(=O)c3ccc(C)cc3)[C@H]12 do in these assays?
SARS PLP yeast: 9%; HCV inhibitor: inconclusive; AMA1-RON2 inh: -2%

How did COc1ccc(C(=O)Nn2c(SCC(=O)c3ccccc3)nc3ccccc3c2=O)cc1 do in these assays?
SARS PLP yeast: 4%; NS1 function inh: 8%; HCV inhibitor: inconclusive; Pf growth 48h: -25%; AMA1-RON2 inh: -10%; Pf growth 96h: inactive

What do the screens show for `CCN(CC)C(=O)C1CCCN(c2ccc([N+](=O)[O-])cc2/C=N/NC(=O)c2cccc([N+](=O)[O-])c2)C1` (stereo not drawn)?
SARS PLP yeast: 6%; NS1 function inh: 19%; HCV inhibitor: inconclusive; Pf growth 48h: inconclusive; AMA1-RON2 inh: 44%; Pf growth 96h: 10µM*

How did O=C(Cn1ccc(NC(=O)OCc2ccccc2)nc1=O)NCCc1c[nH]c2ccccc12 do in these assays?
SARS PLP yeast: -1%; HCV inhibitor: 2.8µM*; Pf growth 48h: inconclusive; AMA1-RON2 inh: 1%; Pf growth 96h: inconclusive

Results for Cc1cc(NC(=O)CCN2C(=O)C3C4CCC(C4)C3C2=O)cc(C)c1Br (stereo not drawn) ?
SARS PLP yeast: 21%; NS1 function inh: -5%; HCV inhibitor: inconclusive; Pf growth 48h: -2%; AMA1-RON2 inh: -18%; Pf growth 96h: 0.93µM*

Results for Cc1cccc(N(Cc2cc3ccccc3[nH]c2=O)S(=O)(=O)c2ccccc2)c1 ?
SARS PLP yeast: -2%; NS1 function inh: 4%; HCV inhibitor: 28%; Pf growth 48h: 15µM*; AMA1-RON2 inh: -20%; Pf growth 96h: 10µM*
